Records with an inconclusive call do not appear. A call without a number means that no potency is given here. Calls of active or inactive are those of the source. The call rests on the fitted dose curve.

In this test the target is cAMP-dependent protein kinase catalytic subunit alpha (Homo sapiens) (UniProt P17612). Put plainly: Protein Kinase A (PKA-HiBiT) SDR gain of signal screen. To be noted: PKA-HiBiT structural dynamics response (SDR), luminescence gain of signal; series mostly up to 32.9 µM. From the text:
National Center for Advancing Translational Sciences (NCATS),
National Institute of Health (NIH), Maryland
Discovery and optimization of novel protein-binding ligands underlies many of the methods and applications of biology, drug discovery, clinical diagnostics, and environmental toxicology. Assays for detecting the interaction of, for example, a molecule with a macromolecular target also referred to here as the target of interest (TOI) is dependent on a compatible output technology. Depending on the nature and knowledge surrounding the TOI, whether a receptor, enzyme, regulatory subunit or scaffold, or a sequence-defined nucleic acid folded into a complex tertiary structure, assay strategies can vary widely.
Here we exploit ligand-biased changes in the structural dynamics of the target protein to control reporter alpha complementation allowing a non-competitive, non-functional, non-separation measure of ligand-target interaction.
Using a chemical library of >1,200 compounds enriched for scaffolds known to be associated with the inhibition of firefly luciferase (FLuc) activity (PubChem AIDs 2309) we first illustrate and compare the Structural Dynamics Response (SDR) assay vs. the standard functional FLuc enzyme assay (2). Secondly, we show the specificity and sensitivity of the SDR for the Abelson tyrosine kinase (ABL1) compared to the serine/threonine protein kinase A, using an enriched chemical library of 128 compounds selected, in part, for activity annotated with ABL1 kinase activity using the Pharos database (3).
(1) A. S. Dixon et al., NanoLuc Complementation Reporter Optimized for Accurate Measurement of Protein Interactions in Cells. ACS Chem Biol 11, 400-408 (2016).
Chemistry & Biology, 19, 1060 - 1072 (2012).
(3) K. J. Kelleher et al., Pharos 2023: an integrated resource for the understudied human proteome. Nucleic Acids Res 51, D1405-D1416 (2023).
PROTOCOL TABLE (as described by Inglese J, Shamu CE and Guy RK. 2007)
SEQUENCE No. (e.g., 1, 2, 3, etc.); […] (e.g., C. elegans, Compounds, Incubation, Read, etc.); VALUE and DESCRIPTION.
1. Reagent. Dispense 4 uL PKA-N-HiBiT enzyme per well at a final enzyme concentration of 10 nM in buffer into columns 2-48 of four replicate Greiner 1536-well white,solid bottom high base, medium plates per assay. Dispense respective buffer without enzyme at 4 uL/well in column 1 of assay plates using BioRaptr 2.
2. Compounds. Library compounds added at 23 nL/well by pin transfer. DMSO neutral control and H-89 positive control added at 25 nL/well, transfer by Mosquito dispenser.
3. Incubation. Incubate enzyme and compounds at room temperature for 30 min, protect from light.
4. Reagent. (SDR assay) Add 3 uL/well of Nano-Glo HiBiT reagent (Promega) to assay plates.
5. Incubation. (SDR assay) Incubate enzyme solution HiBiT reagent at room temperature for 10 min, protected from light.
6. Detector. (SDR assay) Luminescence measured using CCD-based camera (ViewLux) with settings as follows: Exposure, 1 sec; Gain, High; Speed, Slow; Binning, 2X.
On to `CCNC(=O)C[C@@H]1N=C(c2ccc(Cl)cc2)c2cc(OC)ccc2-n2c(C)nnc21`, for which the Potency result was “inactive”.
As for `O=[N+]([O-])O[C@H]1CO[C@H]2[C@@H]1OC[C@H]2O[N+](=O)[O-]`, the Potency result is “inactive”.
Then `O=C(NCCCNc1nc(Nc2ccc(N3CCOCC3)cc2)ncc1C1CC1)C1CCC1`, with “inactive”; and `Cc1[nH]nc2ccc(-c3cncc(OC[C@@H](N)Cc4c[nH]c5ccccc45)c3)cc12`, with 197 nM (active).
Then `C/C(O)=C(\C#N)C(=O)Nc1cc(Br)ccc1Br`, with “inactive”.
Then `N#Cc1cn([C@@H]2O[C@H](CO)[C@H](O)[C@@H]2O)c2ncnc(N)c12`, with “inactive”.

Source of the values: PubChem BioAssay AID1963322 (National Center for Advancing Translational Sciences (NCATS), 2024).
